Measurements as given in PubChem BioAssay AID1159580 (chemical genetic matrix, 2015).
Hit rate of the full screen: of about 5,500 compounds, about 2,000 (36%) were called active. About 18% were inconclusive and are not listed. No stated cut-off is given here; in the data, active means normalized growth mostly below about 0.91 (no sharp cut-off); inconclusive means no clear call, values can overlap the other calls; inactive means mostly above about 0.92. Some of the results follow.

Assay: chemical genetic growth profiling, strain panel (AID 1159580);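 further: tested at 20 µM; growth read once vehicle control cultures reached saturation at 30 °C; 1 = growth at the plate median or of vehicle wells; lower values mean less growth of the strain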
Conditions: S. cerevisiae deletion strains, growth OD

Measured: normalized growth

C=C1C2CC[C@H]3[C@]4(C)C[C@H](OC5OC(CO)C(OS(=O)(=O)O)C(OS(=O)(=O)O)C5OC(=O)CC(C)C)C[C@@H](C(=O)O)[C@H]4CC[C@]3(C2)[C@H]1O (some centres undefined)
inactive: locus YAL013W, strain DEP1, active compounds read low 1.01 | locus YAL021C, strain ccr4, active compounds read low 0.974 | locus YAL026C, strain drs2, active compounds read low 1.01 | locus YAL030W, strain snc1, active compounds read low 1.01 | locus YBL061C, strain skt5, active compounds read low 1.01 | locus YBR009C, strain hhf1, active compounds read low 1.02 | locus YBR021W, strain FUR4, active compounds read low 1.02 | locus YBR023C, strain chs3, active compounds read low 1.01 | locus YBR171W, strain sec66, active compounds read low 1.01 | locus YBR229C, strain ROT2, active compounds read low 1.01 | locus YBR231C, strain swc5, active compounds read low 1.02 | locus YBR279W, strain paf1, active compounds read low 1.01 | locus YCL011C, strain gbp2, active compounds read low 1.01 | locus YCL016C, strain dcc1, active compounds read low 1 | locus YCL029C, strain bik1, active compounds read low 0.983 | locus YCL061C, strain MRC1, active compounds read low 1.01 | locus YCL069W, strain vba3, active compounds read low 1.02 | locus YCR088W, strain abp1, active compounds read low 1.01 | locus YDL005C, strain med2, active compounds read low 1 | locus YDL035C, strain GPR1, active compounds read low 1.01 | locus YDL040C, strain nat1, active compounds read low 1 | locus YDL074C, strain BRE1, active compounds read low 1.04 | locus YDL101C, strain DUN1, active compounds read low 1.02 | locus YDL134C, strain PPH21, active compounds read low 1.01 | locus YDL185W, strain tfp1, active compounds read low 0.986 | locus YDL192W, strain arf1, active compounds read low 0.986 | locus YDR001C, strain nth1, active compounds read low 1.01 | locus YDR069C, strain doa4, active compounds read low 1.02 | locus YDR101C, strain arx1, active compounds read low 0.979 | locus YDR137W, strain rgp1, active compounds read low 1.01 | locus YDR150W, strain NUM1, active compounds read low 1.01 | locus YDR159W, strain sac3, active compounds read low 1.01 | locus YDR162C, strain NBP2, active compounds read low 1.04 | locus YDR195W, strain ref2 0.999 | locus YDR297W, strain sur2, active compounds read low 1.01 | locus YDR318W, strain mcm21, active compounds read low 0.978 | locus YDR334W, strain swr1, active compounds read low 1.01 | locus YDR335W, strain msn5, active compounds read low 1.01 | locus YDR388W, active compounds read low 0.988 | locus YDR392W, strain spt3, active compounds read low 0.942 | locus YDR502C, strain sam2, active compounds read low 0.994 | locus YEL003W, strain gim4, active compounds read low 1.01 | locus YEL037C, strain rad23, active compounds read low 1.01 | locus YEL061C, strain CIN8 (second series), active compounds read low 1 | locus YEL061C, strain CIN8, active compounds read low 1 | locus YER015W, strain faa2, active compounds read low 1.01 | locus YER016W, strain bim1, active compounds read low 1.01 | locus YER110C, active compounds read low 0.975 | locus YER111C, strain swi4, active compounds read low 1.01 | locus YER155C, strain BEM2 (second series), active compounds read low 1.02 | locus YER155C, strain BEM2, active compounds read low 1.02 | locus YER167W, strain BCK2, active compounds read low 1 | locus YFR010W, strain ubp6, active compounds read low 1.01 | locus YGL078C, strain dbp3, active compounds read low 0.978 | locus YGL086W, strain mad1, active compounds read low 0.972 | locus YGL167C, strain pmr1, active compounds read low 1.01 | locus YGL173C, strain kem1, active compounds read low 1.01 | locus YGL227W, strain vid30, active compounds read low 1.01 | locus YGL240W, strain doc1, active compounds read low 1.03 | locus YGL248W, strain PDE1, active compounds read low 1.01 | locus YGL253W, strain hxk2, active compounds read low 1.01 | locus YGR078C, strain PAC10, active compounds read low 1.03 | locus YGR135W, strain pre9, active compounds read low 0.987 | locus YGR229C, strain SMI1, active compounds read low 1.02 | locus YGR252W, strain gcn5, active compounds read low 1.02 | locus YHR013C, strain ard1, active compounds read low 0.999 | locus YHR027C, strain rpn1, active compounds read low 1.01 | locus YHR030C, strain SLT2, active compounds read low 1 | locus YHR079C, strain IRE1 (second series), active compounds read low 0.987 | locus YHR094C, strain hxt1, active compounds read low 0.988 | locus YHR129C, strain ARP1, active compounds read low 1.01 | locus YHR142W, strain chs7, active compounds read low 0.985 | locus YHR200W, strain rpn10, active compounds read low 0.996 | locus YIL066C, strain RNR3, active compounds read low 1.02 | locus YIL073C, strain SPO22, active compounds read low 0.966 | locus YIL125W, strain kgd1, active compounds read low 0.97 | locus YIR030C, strain dcg1, active compounds read low 0.99 | locus YJL092W, strain hpr5, active compounds read low 1.01 | locus YJL095W, strain BCK1 (second series), active compounds read low 1.01 | locus YJL095W, strain BCK1, active compounds read low 1.02 | locus YJL115W, strain asf1, active compounds read low 1.01 | locus YJL129C, strain trk1, active compounds read low 1.01 | locus YJL134W, strain LCB3, active compounds read low 1.01 | locus YJL154C, strain vps35, active compounds read low 1.01 | locus YJL164C, strain tpk1, active compounds read low 1 | locus YJL166W, strain qcr8, active compounds read low 1 | locus YJL168C, strain set2, active compounds read low 0.985 | locus YJL187C, strain SWE1 (second series), active compounds read low 1.02 | locus YJL187C, strain SWE1, active compounds read low 1.02
